Source: PubChem BioAssay (NCI)
This is part of a sample that, as a whole, favours compounds with a hit. Of some 83,000 tested, about 20% had one in any assay.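 The endpoint reported here, percent growth, reads 100 for growth as untreated, 0 for no net growth and -100 for all cells dead.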 The source made the active and inactive calls. Rule for the calls: active = growth percent below 10; inactive = the rest.

Tested on: MDA-MB-468 breast
Test: NCI-60 one-dose screen, 48 h (100 = growth as untreated, 0 = no growth, -100 = all killed)
Conditions: 10 µM unless noted

SMILES	growth
COc1ccc(NC(=O)C2CC3C=CC2C3)c([N+](=O)[O-])c1 (stereo not given)	93.1% (inactive)
Oc1c(-c2cc(C(F)(F)F)[nH]n2)cc(Cl)c(OCc2ccc(Cl)cc2)c1-c1ccc(Cl)c(C(F)(F)F)c1	-21.4% (active)
CNC(=O)c1cn(C2CC2)c2cc(N3CCN(C(=O)c4cc(OC)c(OC)c(OC)c4)CC3)c(F)cc2c1=O	103% (inactive)
COc1cc(OC)c2c(=O)c(O)c(-c3ccccc3)oc2c1	75.5% (inactive)
CCCOCc1cn[nH]n1	105% (inactive)
COc1ccc(Cl)cc1NC(=O)c1cc2c(n1C)-c1nc(NC(=O)C(C)C)sc1CC2	88.5% (inactive)
CO[C@H]1/C=C/O[C@@]2(C)Oc3c(C)c(O)c4c(O)c(c5c(nc6cc(C)ccn65)c4c3C2=O)NC(=O)/C(C)=C\C=C\[C@H](C)[C@H](O)[C@@H](C)C(O)[C@@H](C)[C@H](OC(C)=O)[C@@H]1C (stereo not given in full)	105% (inactive)
c1coc(CNc2c3ccccc3nc3ccccc23)c1	29.4% (inactive)
Cc1ccc(C2CCCCC2)cc1Br	97% (inactive)
Cc1ccc(C2=Nc3c(N)ncnc3NC(c3cccc(Nc4ccnc5cc(C(F)(F)F)ccc45)c3)C2)cc1 (stereo not given)	24.8% (inactive)
CC[C@@H]1C(=O)N(C)c2cnc(Nc3ccc(C(=O)NC4CCN(C)CC4)cc3OC)nc2N1C1CCCC1	-33.3% (active)
ClC(Cl)c1nc(-c2cccs2)n2nc(-c3ccccc3)cc2n1	-56.4% (active)
CN1CCN(Cc2ccc(NC(=O)c3cncc(C#Cc4cnc5[nH]ncc5c4)c3)cc2C(F)(F)F)CC1	40% (inactive)
C=C1CCC2(C#N)[C@H]3[C@H](CC[C@@H]2C)[C@@H](C)C[C@@H](CC(C)(C)NC(=O)CN2CCC2=O)[C@H]13 (stereo not given in full)	58% (inactive)
Fc1ccc(-c2nc(Nc3ccc(-c4nc5ccccc5[nH]4)cc3)nc(N3CCOCC3)n2)cc1	-84% (active)
Nc1ccn(C2OC(F)(CO)C(O)C2F)c(=O)n1 (stereo not given)	76.2% (inactive)
Clc1ccccc1-c1cnn2cc(-c3ccccc3)cnc12	90.8% (inactive)
N#Cc1ccccc1-c1ccc(CN2C(=O)S/C(=C\c3ccc(Br)cc3)C2=O)cc1	112% (inactive)
COc1ccc(C2=NNC(c3sc(Cl)nc3Cl)C2)cc1 (stereo not given)	70% (inactive)
CCOc1ccccc1C(=O)/C=C/c1cc2ccccc2[nH]c1=O	-20.2% (active)
COC(=O)CCCCC1=CCC2C(=O)C=C(O)C2C1 (stereo not given)	100% (inactive)
COc1cc(C2CC(c3ccc4c(c3)OCO4)=NN2C=O)cc(OC)c1OC (stereo not given)	-12.7% (active)
CCCCCCCCCCCCc1ccc([N+](CC)(CC)CC)cc1	-5.49% (active)
CCC(=O)C1C(=O)c2ccccc2C1=O	115% (inactive)
COc1ccc(-c2nc3cc(Cl)c(Cl)cc3n2CC(=O)N=Nc2c(O)[nH]c3ccc(OC)cc23)cc1	42.4% (inactive)
